According to PubChem BioAssay (Tox21):
Inconclusive results are not listed. The source made the active and inactive calls. The call rests on the fitted dose curve.

test: qHTS assay to identify small molecule agonists of H2AX - cell viability counter screen (AID 1224847); conditions: CHO-K1 viability, CellTiter-Glo luminescence, 3 h; series mostly up to 154 µM; activity change, negative = cytotoxicity: at the top concentration; further: nearly all actives have a fitted effect of over 30% in size;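 on activity change, negative = cytotoxicity: wild-type CHO-K1 cells; top concentration of the series differs between compounds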
In short: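 CHO-K1 cells plated overnight at 37C, then exposed 3 h at 37C to compounds at 15 concentrations (0.76% DMSO final). Viability by CellTiter-Glo luminescence after 30 min at room temperature.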
On the % scale 0 is the no-effect control and ±100 the full control effect; potency means the concentration at half of the fitted maximal effect.

Question: With `CCN(CC)C(=O)c1cc(S(=O)(=O)Cc2ccccc2)c(N2CCC(c3ccccc3)CC2)cc1N(CC)CCN(C)C` as the compound, how does the Potency read?
Answer: The Potency was 31.5 µM (active).

Question: With `Clc1nnc(Cl)c2ccccc12` as the compound, how does the “activity change, negative = cytotoxicity” value read?
Answer: The value was 2.59% (inactive).

Question: With `O=[N+]([O-])c1cccc(C(F)(F)F)c1` as the compound, how does the “activity change, negative = cytotoxicity” value read?
Answer: Its value is -1.29% (inactive).

Question: Which “activity change, negative = cytotoxicity” value does the source give for `CC(C)(C)NSc1nc2ccccc2s1` here?
Answer: The value was 5.08% (inactive).

Question: Which “activity change, negative = cytotoxicity” value does the source give for `CC(C)(c1cc(Br)c(OCC(Br)CBr)c(Br)c1)c1cc(Br)c(OCC(Br)CBr)c(Br)c1` (stereo not drawn) here?
Answer: The value was 2.53% [at 70.9 µM] (inactive).

Question: With `CCC(CC)(CC(=O)Nc1cccc(/C=C/c2nc(C3CCC3)cs2)c1)C(=O)O` as the compound, how does the “activity change, negative = cytotoxicity” value read?
Answer: Its value is 1.07% [at 70.9 µM] (inactive).

Question: With `COc1cc(/C=C/c2ccccc2)oc(=O)c1` as the compound, how does the “activity change, negative = cytotoxicity” value read?
Answer: Its value is -8.53% (inactive).

Question: Which “activity change, negative = cytotoxicity” value does the source give for `CCOC(=O)NNc1ccc(N(CC)CC(C)O)nn1` (stereo not drawn) here?
Answer: Its value is 0.135% [at 70.9 µM] (inactive).

Question: Which “activity change, negative = cytotoxicity” value does the source give for `O=C1CCCCCCCCCCCCCCCO1` here?
Answer: Its value is -0.643% (inactive).

Question: Which “activity change, negative = cytotoxicity” value does the source give for `COCCOc1cc2cc(C(=O)NC3CCN(C(C)C)CC3)n(CC(=O)Nc3ccc(Cl)cn3)c2cn1` here?
Answer: The value was 0.976% (inactive).

Question: With `CC1=Nc2ccccc2C1(C)C` as the compound, how does the Potency read?
Answer: Its Potency is 89.9 µM (active).

Question: With `O=C1C(c2[nH]c3ccc(S(=O)(=O)O)cc3c2O)=Nc2ccc(S(=O)(=O)O)cc21` as the compound, how does the “activity change, negative = cytotoxicity” value read?
Answer: The value was -12.4% (inactive).

Question: With `c1ccc(SSc2ccccc2)cc1` as the compound, how does the “activity change, negative = cytotoxicity” value read?
Answer: The value was -1.53% (inactive).

Question: With `S=C([S-])NCCNC(=S)[S-].S=C([S-])NCCNC(=S)[S-].[Mn+2].[Zn+2]` as the compound, how does the “activity change, negative = cytotoxicity” value read?
Answer: Its value is 2.56% [at 70.9 µM] (inactive).

Question: With `O=C(O)Cc1ccccc1Nc1c(Cl)cccc1Cl` as the compound, how does the Potency read?
Answer: The Potency was “inactive”.

Question: For `COc1cc(S(=O)(=O)O)c(C)cc1N=Nc1c(O)ccc2cc(S(=O)(=O)O)ccc12`, which Potency is on record?
Answer: The Potency was 45 µM (active).

Question: Which Potency does the source give for `Nc1ccc(NCCO)c([N+](=O)[O-])c1` here?
Answer: The Potency was 80 µM (active).

Question: With `CC(CO)Oc1ccccc1` (stereo not drawn) as the compound, how does the “activity change, negative = cytotoxicity” value read?
Answer: The value was -1.07% (inactive).

Question: For `O=C(/C=C/c1ccc(O)c(O)c1)O[C@@H](C(=O)O)[C@@H](OC(=O)/C=C/c1ccc(O)c(O)c1)C(=O)O`, which “activity change, negative = cytotoxicity” value is on record?
Answer: The value was 1.57% (inactive).

Question: With `C#Cc1ccc(-c2ccccc2F)cc1` as the compound, how does the “activity change, negative = cytotoxicity” value read?
Answer: Its value is 1.37% [at 70.9 µM] (inactive).

Question: Which “activity change, negative = cytotoxicity” value does the source give for `CCC(COC(=O)CCS)(COC(=O)CCS)COC(=O)CCS` here?
Answer: The value was -1.74% (inactive).

Question: For `Cl[Si](Cl)(c1ccccc1)c1ccccc1`, which “activity change, negative = cytotoxicity” value is on record?
Answer: The value was -1.83% (inactive).

Question: Which “activity change, negative = cytotoxicity” value does the source give for `NC(=S)NC(N)=S` here?
Answer: Its value is -9.65% (inactive).

Question: With `CCCCCCC1CCCC(=O)O1` (stereo not drawn) as the compound, how does the “activity change, negative = cytotoxicity” value read?
Answer: Its value is 5.41% (inactive).

Question: For `[Cl][Pt-2]([Cl])([Cl])[Cl]`, which “activity change, negative = cytotoxicity” value is on record?
Answer: Its value is -3.16% (inactive).

Question: With `C=Cc1ccccc1C=C` as the compound, how does the “activity change, negative = cytotoxicity” value read?
Answer: The value was -1.88% [at 401 µM] (inactive).

Question: With `C=C(C)C(=O)OCCCCCCCCCC` as the compound, how does the “activity change, negative = cytotoxicity” value read?
Answer: The value was -2.61% (inactive).

Question: For `CC(C)CCOC(=O)/C=C/c1ccccc1`, which “activity change, negative = cytotoxicity” value is on record?
Answer: The value was -22.7% (inactive).

Question: With `CCc1ccc(Br)cc1` as the compound, how does the “activity change, negative = cytotoxicity” value read?
Answer: Its value is -1.3% (inactive).

Question: For `C[C@H]1NCc2cc(-c3ccc4c(=O)c(C(=O)O)cn(C5CC5)c4c3OC(F)F)ccc21`, which activity change, negative = cytotoxicity is on record?
Answer: Its activity change, negative = cytotoxicity is 0.563% [at 31.6 µM] (inactive).

Question: Which “activity change, negative = cytotoxicity” value does the source give for `CC1=CCC(=C(C)C)CC1` here?
Answer: Its value is 2.48% (inactive).

Question: Which “activity change, negative = cytotoxicity” value does the source give for `Cc1c(C)c2c(c(C)c1OC(=O)c1cccnc1)CC[C@@](C)(CCC[C@H](C)CCC[C@H](C)CCCC(C)C)O2` here?
Answer: The value was -0.528% [at 70.9 µM] (inactive).

Question: For `Cc1cccc(C(=O)O)c1O`, which “activity change, negative = cytotoxicity” value is on record?
Answer: Its value is 0.665% [at 70.9 µM] (inactive).

Question: Which “activity change, negative = cytotoxicity” value does the source give for `CCCNCCC` here?
Answer: Its value is 2.13% (inactive).

Question: With `Cc1cccc2cccnc12` as the compound, how does the “activity change, negative = cytotoxicity” value read?
Answer: Its value is 2.11% (inactive).

Question: Which “activity change, negative = cytotoxicity” value does the source give for `Nc1nc2c(ncn2COCCO)c(=O)[nH]1` here?
Answer: The value was 1.4% [at 70.9 µM] (inactive).

Question: Which “activity change, negative = cytotoxicity” value does the source give for `CCC(C)[O-].CCC(C)[O-].CCOC(=O)/C=C(/C)[O-].[Al+3]` here?
Answer: Its value is 3.69% (inactive).

Question: Which “activity change, negative = cytotoxicity” value does the source give for `Cc1ccc(C(C)C)cc2c(C)ccc1-2` here?
Answer: The value was 1.43% [at 70.9 µM] (inactive).
